The nature of assay [1]: qHTS assay to identify small molecule antagonists of the glucocorticoid receptor (GR) signaling pathway - cell viability counter screen (AID 720693). Note: nearly all actives have a fitted effect of over 55% in size.
Assay [2] in a line: qHTS assay for identifying genotoxic compounds that show differential cytotoxicity against isogenic chicken DT40 cell lines with known DNA damage response pathways - wild type cell line (AID 743012). Note: nearly all actives have a fitted effect of over 60% in size. Note: potency is the fitted concentration of half-maximal effect. The gist of the method: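 Using parental DT40 (300 cells/well), compounds delivered in DMSO incubate 40 h at 37 C/5% CO2. CellTiter-Glo reagent then stands 30 min at room temperature, and luminescence gives cell viability.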

Assay [3] can be described thus: qHTS assay for identifying genotoxic compounds that show differential cytotoxicity against isogenic chicken DT40 cell lines with known DNA damage response pathways - Rev3 mutant cell line (AID 743014). Note: nearly all actives have a fitted effect of over 55% in size. Note: potency is the fitted concentration of half-maximal effect.
Assay [4] in a line: qHTS assay for identifying genotoxic compounds that show differential cytotoxicity against isogenic chicken DT40 cell lines with known DNA damage response pathways - Rad54/Ku70 mutant cell line (AID 743015). Note: nearly all actives have a fitted effect of over 60% in size. Note: potency is the fitted concentration of half-maximal effect.
Assay [5] can be described thus: qHTS assay to identify small molecule antagonists of the androgen receptor (AR) signaling pathway - cell viability counter screen (AID 743033; note: nearly all actives have a fitted effect of over 45% in size).
Assay [6] is described as follows: qHTS assay to identify small molecule antagonists of the androgen receptor (AR) signaling pathway using the MDA cell line - cell viability counter screen (AID 743041; note: nearly all actives have a fitted effect of over 45% in size). The gist of the method:
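MDA-kb2 AR-luc cells (MMTV-luciferase, AR/GR responsive) treated with compounds plus R1881 agonist for 16 h at 37C. CellTiter-Fluor added at 15.5 h; fluorescence read after 30 min in the same wells.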

The nature of assay [7]: qHTS assay to identify small molecule antagonists of the thyroid receptor (TR) signaling pathway - cell viability counter screen (AID 743064). Note: nearly all actives have a fitted effect of over 50% in size. Note: potency is the fitted concentration of half-maximal effect. In short, it runs like this:
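Fluorescence from CellTiter-Fluor, added after 23.5 h exposure at 37 °C, reported viability of GH3.TRE-Luc cells co-treated with compound and 1 nM T3. Measured in the same wells as the luciferase TR readout.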

Assay [8] can be described thus: qHTS assay to identify small molecule antagonists of the thyroid receptor (TR) signaling pathway (AID 743065). Note: nearly all actives have a fitted effect of over 55% in size. Note: potency is the fitted concentration of half-maximal effect. The gist of the method: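 GH3.TRE-Luc rat pituitary cells (two TREs driving luciferase) were dosed with compound, then stimulated with 1 nM T3 (final) for 23.5 h at 37 C. ONE-Glo luminescence was the read-out, with CellTiter-Fluor fluorescence as the cytotoxicity counter-screen.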

The subject of assay [9] is thyroid hormone receptor (rat, GH3 cells). The experiment in a line: qHTS assay to identify small molecule agonists of the thyroid receptor (TR) signaling pathway (AID 743066; calls by dose curve).
Assay [10] in a line: qHTS assay to identify small molecule antagonists of the estrogen receptor alpha (ER-alpha) signaling pathway - cell viability counter screen (AID 743074; calls by dose curve;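 note: HEK293 cells carrying ER-alpha-UAS-bla reporter stimulated with 17beta-estradiol; nearly all actives have a fitted effect of over 45% in size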).
The nature of assay [11]: qHTS assay to identify small molecule antagonists of the estrogen receptor alpha (ER-alpha) signaling pathway using the BG1 cell line (AID 743080; calls by dose curve;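 note: BG1 cells stimulated with 17beta-estradiol alongside compound; series mostly up to about 70 µM; nearly all actives have a fitted effect of over 25% in size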). The gist of the method:
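Endogenous full-length ER-alpha in BG1-Luc-4E2 cells drives a stably integrated 4×ERE luciferase gene; compounds were tested against 17beta-estradiol over 21.5 h, with luminescence and multiplexed viability fluorescence recorded.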

A short description of assay [12]: qHTS assay to identify small molecule antagonists of the estrogen receptor alpha (ER-alpha) signaling pathway using the BG1 cell line - cell viability counter screen (AID 743081).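 Note: compound given together with 17beta-estradiol as the ER stimulus; series mostly up to about 70 µM; nearly all actives have a fitted effect of over 45% in size.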
Assay [13] concerns the target Aromatase (Homo sapiens) (UniProt P11511). The experiment in a line: qHTS assay to identify aromatase inhibitors (AID 743083). Note: series mostly up to about 70 µM; nearly all actives have a fitted effect of over 55% in size.
Assay [14] can be described thus: qHTS assay to identify aromatase inhibitors - cell viability counter screen (AID 743084).
Assay [15] addresses Estrogen receptor (Homo sapiens) (UniProt P03372). The experiment in a line: qHTS assay to identify small molecule agonists of the estrogen receptor alpha (ER-alpha) signaling pathway (AID 743075; calls by dose curve).
Assay [16] shares this target. The experiment in a line: qHTS assay to identify small molecule agonists of the estrogen receptor alpha (ER-alpha) signaling pathway using the BG1 cell line (AID 743079). Note: nearly all actives have a fitted effect of over 20% in size. Note: potency is the fitted concentration of half-maximal effect.
Assay [17] has the same target. The assay is described as follows: qHTS assay to identify small molecule antagonists of the estrogen receptor alpha (ER-alpha) signaling pathway (AID 743069; active = well fitted curve in the direction sought with a large enough effect in the signal ratio in the repeat runs, not every such curve was filed as active; the % refers to the signal ratio). The gist of the method:
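HEK293 ER-alpha-UAS-bla GripTite cells, held overnight in 2% charcoal-stripped FBS, 5,000 cells/well, preincubated 4 h, then compound plus 17beta-estradiol for 18 h at 37C. Beta-lactamase read by LiveBLAzer B/G FRET substrate, 2 h at room temperature.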

Records with an inconclusive call do not appear. Values without a mark were called inactive. The source made the active and inactive calls. Unless noted, calls come from the whole dose curve; as a rule, active = well fitted curve in the direction sought with a large enough effect in the repeat runs; inconclusive = weak or mixed curves; inactive = no such curve, though single readings can be large; an effect the other way counts as inactive or inconclusive.

Sequence of Estrogen receptor (Homo sapiens) (P03372 whole entry, looked up): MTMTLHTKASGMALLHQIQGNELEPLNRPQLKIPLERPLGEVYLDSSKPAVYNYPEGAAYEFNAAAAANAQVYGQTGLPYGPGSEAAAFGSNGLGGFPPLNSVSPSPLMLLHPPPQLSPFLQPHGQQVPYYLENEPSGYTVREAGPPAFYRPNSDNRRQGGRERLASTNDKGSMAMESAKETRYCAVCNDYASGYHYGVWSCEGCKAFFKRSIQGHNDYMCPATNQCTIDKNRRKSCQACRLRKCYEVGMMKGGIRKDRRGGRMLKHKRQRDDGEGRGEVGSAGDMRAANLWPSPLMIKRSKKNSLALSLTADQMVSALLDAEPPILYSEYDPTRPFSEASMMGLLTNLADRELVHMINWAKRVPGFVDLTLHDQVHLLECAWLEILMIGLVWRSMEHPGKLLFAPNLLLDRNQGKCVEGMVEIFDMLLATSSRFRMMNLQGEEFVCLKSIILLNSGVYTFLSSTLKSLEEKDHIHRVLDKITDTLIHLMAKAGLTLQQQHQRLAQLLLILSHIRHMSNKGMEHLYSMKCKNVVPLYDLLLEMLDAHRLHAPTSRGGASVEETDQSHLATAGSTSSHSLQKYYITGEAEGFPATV
Sequence of Aromatase (Homo sapiens) (P11511 whole entry, looked up): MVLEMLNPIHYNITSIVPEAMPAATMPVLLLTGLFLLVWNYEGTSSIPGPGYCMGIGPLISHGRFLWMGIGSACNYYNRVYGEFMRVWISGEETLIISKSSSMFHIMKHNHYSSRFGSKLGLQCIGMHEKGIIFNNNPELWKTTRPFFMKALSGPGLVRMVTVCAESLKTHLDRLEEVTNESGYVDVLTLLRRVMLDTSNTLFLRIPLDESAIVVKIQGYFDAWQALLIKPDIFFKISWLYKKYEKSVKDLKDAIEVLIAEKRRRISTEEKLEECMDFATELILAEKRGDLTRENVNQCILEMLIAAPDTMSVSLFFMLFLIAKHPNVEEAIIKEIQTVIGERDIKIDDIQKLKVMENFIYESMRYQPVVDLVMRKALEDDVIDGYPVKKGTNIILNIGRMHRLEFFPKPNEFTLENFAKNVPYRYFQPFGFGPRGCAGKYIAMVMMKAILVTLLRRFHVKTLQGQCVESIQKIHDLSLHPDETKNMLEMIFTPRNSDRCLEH

Turning to `c1ccc2c(CC3=NCCN3)cccc2c1`, the outcome in [1], in [5], in assay [9], in [10], in assay [11] and in [13] was inactive. Further, the Potency result in assay [2], in [3], in [4], in assay [6], in assay [7] and in assay [8] was “inactive” in each case. Moreover, the Potency result in [12] and in [14] was “inactive” in each case.

Turning to `CN(C)CCOC(=O)C(c1ccccc1)C1(O)CCCC1` (stereo not given), the compound was classed as inactive in assay [1], in assay [5], in assay [9], in assay [10], in assay [11] and in [13]. The Potency entry in assay [2], in [3], in assay [4], in [6], in assay [7] and in assay [15] was “inactive” in each case. For the same compound, the Potency entry in assay [16], in [12] and in [14] was “inactive” each time.

For the compound `Cc1ccc2c(c1)C(=O)c1ccccc1C2=O`, the call in assay [1], in [5], in assay [9], in assay [10] and in assay [13] was inactive. Besides, the Potency was 48.4 µM (active) in assay [2], 54.3 µM (active) in assay [3], 60.9 µM (active) in assay [4] and 34.2 µM (active) in assay [16]. For the same compound, the Potency result in [6], in [7], in assay [8], in assay [15], in assay [12] and in assay [14] was “inactive” in each case.

As for `CC1(C)CC(OC(=O)CCCCCCCCC(=O)OC2CC(C)(C)NC(C)(C)C2)CC(C)(C)N1`, the outcome in assay [1], in assay [5], in assay [9], in [11] and in [13] was inactive. The Potency result in assay [2], in assay [3], in assay [4], in assay [6], in assay [15] and in assay [16] was “inactive” each time. The Potency entry in assay [12] and in assay [14] was “inactive” each time. For the same compound, the results for the Potency in [7] and in assay [8] were 2.96 µM (active) and 5.91 µM (active), respectively.

Regarding `COS(=O)(=O)O`, the outcome in [1], in assay [5], in assay [9], in [10] and in assay [13] was inactive. Also, the Potency result in assay [2], in [3], in assay [4], in assay [6], in assay [7] and in assay [8] was “inactive” throughout. Moreover, the Potency result in assay [12] and in [14] was “inactive” each time.

Take `CCCCOCC(C)O` (stereo not given): the outcome in assay [1], in assay [5], in [9], in [10], in [11] and in assay [13] was inactive. The Potency result in assay [2], in assay [3], in assay [4], in [6], in assay [7] and in [8] was “inactive” in each case. The Potency result in [15], in assay [16], in assay [12] and in assay [14] was “inactive” each time.

On to `O=C(O)c1cc2ccccc2nc1C(=O)O`, for which the compound was called inactive in [1], in assay [5], in [9], in assay [17], in assay [10] and in assay [11]. Further, the outcome in assay [13] was inactive. Also, the Potency entry in assay [2], in [3], in assay [4], in assay [6], in [7] and in assay [15] was “inactive” in each case. Also, the Potency result in assay [12] and in assay [14] was “inactive” in each case.

Consider `Cn1c(=O)c2c(ncn2CCO)n(C)c1=O`, for which the outcome in assay [1], in assay [5], in assay [9], in assay [10] and in [13] was inactive. In addition, the Potency result in [2], in assay [3], in [4], in assay [6], in [7] and in assay [12] was “inactive” throughout. Moreover, the Potency entry in assay [14] was “inactive”.

Regarding `CC1=C(C(=O)O)N2C(=O)[C@@H](NC(=O)[C@H](N)c3ccccc3)[C@H]2SC1`, the compound was classed as inactive in [1], in assay [5], in assay [9], in [10] and in assay [11]. Besides, the Potency result in [2], in assay [3], in [4], in assay [6], in assay [7] and in [8] was “inactive” each time. Also, the Potency result in [15], in [16], in assay [12] and in [14] was “inactive” throughout.

`C=CC(=O)OCC1CCCO1` (stereo not given): the outcome in [1], in assay [5], in assay [17], in assay [11] and in assay [13] was inactive. Further, the Potency result in [2], in assay [3], in assay [4], in assay [6], in assay [7] and in [8] was “inactive” each time. The Potency entry in [15], in assay [16], in assay [12] and in assay [14] was “inactive” in each case.

These data come from PubChem BioAssay (Tox21).
